Inhibition data for 69 compounds are collected here from PubChem BioAssay AID2330 (Broad Institute, 2010).

The campaign covered roughly 37,000 compounds. About 2,800 (7.6%) were called active. About 1% were inconclusive and are not listed. This excerpt belongs to a sample that is enriched for actives. A number with no mark means an inactive call. No stated cut-off is given here; in the data, active means inhibition above about 80%; inconclusive means no clear call, values can overlap the other calls; inactive means below that.

This assay in a line: NOMO-1 AML cell viability reduction, primary screen, STK33 inhibitor project, CellTiter-Glo luminescence (AID 2330). Conditions: NOMO-1 AML viability, 72 h, active compounds read high, concentration not given here. (In general: In ATP-based viability assays light output follows the ATP content of the culture.)
Take `C[C@H]1CN([C@@H](C)CO)C(=O)c2cccc(NC(=O)Nc3ccccc3)c2O[C@@H]1CN(C)S(C)(=O)=O`: the inhibition is -0.709%.
Under `COc1cccc2cc(C(=O)C3C(=O)C(=O)N(CCN4CCOCC4)C3c3ccc(F)cc3)oc12` (centres undefined) stands -8.3%.
With `Cc1cc(C(=O)Nc2cccc3c2O[C@@H](CN(C)Cc2ccc(C(=O)O)cc2)[C@H](C)CN([C@@H](C)CO)C3=O)n(C)n1` the figure was 0.233%; with `C[C@@H]1CN([C@@H](C)CO)C(=O)c2cccc(NC(=O)c3ccncc3)c2O[C@@H]1CN(C)CC1CC1`, 4.97%; with `COc1ccc(C(=O)CSc2nc3ccc(OC)cc3[nH]2)cc1`, 3.9%.
Under `COc1ccc(S(=O)(=O)N(C)C[C@H]2Oc3ccc(NC(=O)Nc4c(C)noc4C)cc3C(=O)N([C@H](C)CO)C[C@H]2C)cc1` stands 8.03%; under `O=C1c2ccccc2S(=O)c2ccccc2S(=O)(=O)N1Cc1ccccc1` (centres undefined), 117% (active); under `C[C@H]1CN([C@@H](C)CO)C(=O)Cc2cc(NC(=O)Nc3ccccc3)ccc2O[C@H]1CN(C)Cc1ccncc1`, 19.2%.
`O=C(Nc1ccccc1)C(=S)Nc1ccccc1`: the inhibition was 38.4%.
Under `Cc1cc(=O)[nH]c(SCC(=O)Nc2cccc3ccccc23)n1` stands -1.97%; under `C[C@H]1CN([C@@H](C)CO)C(=O)c2cc(NC(=O)C3CC3)ccc2O[C@@H]1CN(C)Cc1ccc(Oc2ccccc2)cc1`, 16.2%; under `C[C@H]1CN([C@@H](C)CO)C(=O)Cc2cc(NC(=O)Nc3ccc(F)cc3)ccc2O[C@H]1CN(C)S(=O)(=O)c1ccc(F)cc1`, 126% (active).
Under `COC(=O)c1sc(SC)c(-c2ccn(S(=O)(=O)c3ccc(Cl)cc3)n2)c1C` stands -4.42%; under `CCOC(=O)c1nnn(-c2nonc2-n2cccc2)c1CN1CCOCC1`, 24.9%.
Under `CC1OC(OC2C(OC3C(O[C@H]4CC[C@@]5(C)C(CC[C@]6(C)C5CC=C5[C@@H]7CC(C)(C)C[C@@H](O)[C@]7(C)CC[C@]56C)C4(C)C)OC(C(=O)O)C(O)C3O)OC(CO)C(O)C2O)C(O)C(O)C1O` (some centres undefined) stands 25.4%; under `C[C@@H]1CN([C@@H](C)CO)C(=O)c2cc(NS(=O)(=O)c3ccc(Cl)cc3)ccc2O[C@H]1CN(C)C(=O)Nc1ccc(C(F)(F)F)cc1`, 7.09%.
Consider `c1ccc(-n2c(SCc3nc4ccccc4s3)nnc2-c2ccncc2)cc1`, for which the inhibition is 37.8%.
With `COc1ccccc1NC(=O)CSc1nc2cc3ccccc3cc2[nH]1` the figure was 108% (active).
For the compound `C=C1C(=O)O[C@H]2C3=C(C)C[C@H](OC(C)=O)C[C@]3(C)CC[C@@H]12`, the inhibition is 122% (active).
With `O=c1n(Cc2ccccc2)c2ccccc2n1Cc1ccccc1` the figure was 23%; with `Cc1ccc(S(=O)(=O)N(C)C[C@@H]2Oc3ccc(NC(=O)Cn4cnnn4)cc3CC(=O)N([C@H](C)CO)C[C@H]2C)cc1`, -11.1%.
Under `COc1ccc(S(=O)(=O)N(C)C[C@H]2Oc3ccc(N(C)C)cc3C(=O)N([C@@H](C)CO)C[C@@H]2C)cc1` stands 11.7%.
For `C/C=C(/C)C(=O)OC1Cc2c(ccc3ccc(=O)oc23)OC1(C)C` (centres undefined), the inhibition was 9.99%.
Under `COc1ccc(NC(=O)N(C)C[C@@H]2Oc3c(NC(=O)Nc4cccc5ccccc45)cccc3C(=O)N([C@@H](C)CO)C[C@H]2C)cc1` stands 33.8%; under `Cc1noc(C)c1NC(=O)Nc1ccc2c(c1)CC(=O)N([C@@H](C)CO)C[C@@H](C)[C@@H](CN(C)Cc1ccc(Cl)c(Cl)c1)O2`, 58.1%.
Take `Cc1ccccc1NC(=O)CSc1nnc(-c2ccc([N+](=O)[O-])cc2)n1C`: the inhibition is -7.25%.
Regarding `Cc1ccc(S(=O)(=O)Nc2cccc3c2O[C@@H](CN(C)S(=O)(=O)c2ccc(C)cc2)[C@H](C)CN([C@@H](C)CO)C3=O)cc1`, the inhibition is 4.36%.
Regarding `Cc1cc(C)cc(OCC(=O)Nc2cccc(-c3nnc(-c4ccccc4)o3)c2)c1`, the inhibition is 42.7%.
Consider `N#C/C(=C\c1ccc(O)c(O)c1)C(N)=O`, for which the inhibition was 44.4%.
Under `C[C@@H]1CN([C@@H](C)CO)C(=O)c2cccc(NC(=O)Nc3ccc(C(F)(F)F)cc3)c2O[C@@H]1CN(C)S(=O)(=O)c1cccs1` stands 96.7% (active); under `COc1ccc(NC(=S)SC)cc1OC`, 87.2% (active).
Under `O=c1[nH]c(CSCCO)nc2c1C1(CCCCC1)Cc1ccccc1-2` stands 8.91%.
With `CCOC(=O)c1cc(=O)c2ccc(OCc3ccccc3)cc2o1` the figure was 105% (active); with `Cc1ccc(S(=O)(=O)Nc2ccc3c(c2)CC(=O)N([C@@H](C)CO)C[C@@H](C)[C@@H](CN(C)S(=O)(=O)c2ccccc2)O3)cc1`, 5.59%.
As to `NC(CC(=O)Nc1ccc(Cl)cc1)C(=O)O` (centres undefined), the inhibition is 16.1%.
Under `O=C(CS(=O)(=O)Cc1ccccc1)Nc1cccnc1` stands 4.64%; under `O=C(CC(=O)c1ccccc1O)c1ccccc1`, 42.5%.
With `Cc1noc(C)c1NC(=O)Nc1ccc2c(c1)C(=O)N([C@H](C)CO)C[C@H](C)[C@H](CN(C)Cc1ccc(Oc3ccccc3)cc1)O2` the figure was 30%; with `Cc1ccnc(N)c1`, 6.37%.
Under `C[C@H](CO)N1C[C@H](C)[C@H](CN(C)Cc2ccc(C(=O)Nc3ccccc3N)cc2)Oc2ccc(NC(=O)Nc3ccccc3)cc2CC1=O` stands 141% (active); under `C=C1C(=O)OC2/C=C(\C)CC3C=C(CC/C=C(\C)CCC12)C(=O)O3` (centres undefined), 114% (active).
Consider `C[C@@H]1CN([C@@H](C)CO)C(=O)c2cccc(NC(=O)Nc3ccccc3)c2O[C@H]1CN(C)Cc1ccccc1`, for which the inhibition was 117% (active).
Under `Cc1noc(C)c1S(=O)(=O)Nc1ccc2c(c1)C(=O)N([C@@H](C)CO)C[C@@H](C)[C@H](CN(C)Cc1ccc(-c3ccccc3)cc1)O2` stands 20.3%.
`CCOC(=O)c1cnc2cc(C(F)(F)F)ccc2c1N1CCCCCC1`: the inhibition is 13.2%.
Under `C[C@@H]1CN([C@@H](C)CO)C(=O)c2cccc(NC(=O)c3cnccn3)c2O[C@H]1CN(C)Cc1ccc(C(=O)O)cc1` stands -15.7%.
Turning to `COc1ccc(OC)c(NC(=O)CSc2n[nH]c(-c3ccncc3)n2)c1`, the inhibition was 14.4%.
For the compound `C[C@H]1CN([C@@H](C)CO)C(=O)Cc2cc(NC(=O)Nc3ccc(C(F)(F)F)cc3)ccc2O[C@H]1CN(C)Cc1ccc(C(=O)O)cc1`, the inhibition was 12.6%.
Consider `O=C(O)c1c(Br)c(Br)c(Br)c(Br)c1-c1c2ccc(=O)cc-2oc2cc(O)ccc12`, for which the inhibition is 21.5%.
With `Cc1ccc(-n2nnnc2-c2cnn(-c3ccccc3)c2C)cc1` the figure was 29.6%; with `C[C@H]1CN([C@@H](C)CO)C(=O)Cc2cc(NC(=O)Nc3cccc4ccccc34)ccc2O[C@@H]1CN(C)S(C)(=O)=O`, 0.688%.
With `C[C@@H]1CN([C@H](C)CO)C(=O)Cc2cc(NC(=O)C3CCCCC3)ccc2O[C@H]1CN(C)S(=O)(=O)c1ccc(Cl)cc1` the figure was 28.6%.
With `C[C@@H]1CCCCO[C@H](CN(C)Cc2ccccc2)[C@@H](C)CN([C@H](C)CO)C(=O)c2cc(NS(=O)(=O)c3ccc(Cl)cc3)ccc2O1` the figure was 40.5%.
Consider `Cc1ccc(S(=O)(=O)Nc2ccc3c(c2)C(=O)N([C@H](C)CO)C[C@H](C)[C@H](CN(C)Cc2ccc(Cl)c(Cl)c2)O3)cc1`, for which the inhibition was 91% (active).
In the case of `C[C@@H]1CC[C@]2(C)[C@H](CC[C@@H](O)[C@]2(C)O)[C@@]1(C)CC(=O)c1ccoc1`, the inhibition was 9.78%.
With `C[C@H](CO)N1C[C@H](C)[C@H](CN(C)S(=O)(=O)c2ccccc2)Oc2c(NC(=O)CCCCCC(=O)Nc3ccccc3N)cccc2C1=O` the figure was 68.1%; with `CC(=O)c1cccc(NC(=O)C(C)N(c2ccc(C)cc2)S(C)(=O)=O)c1` (centres undefined), 14.6%; with `O=C1C(=O)N(CCn2c3ccccc3c3nc4ccccc4nc32)c2ccccc21`, 119% (active).
Under `C[C@@H]1CN([C@H](C)CO)C(=O)c2cccc(NC(=O)CCCCCC(=O)Nc3ccccc3N)c2O[C@@H]1CN(C)C(=O)Nc1ccccc1` stands 7.63%; under `CCn1c(SCC(=O)c2ccc(OC)cc2)nnc1-c1ccc(Cl)cc1Cl`, -7.21%.
With `CC1CCC(C(C)C)C(=O)/C1=C\c1ccc(NC(=O)CCC(=O)O)cc1` (centres undefined) the figure was 10%; with `O=C(CSc1nc2ccccc2o1)Nc1ccccn1`, 2.56%.
For the compound `COc1ccc(OC(C)C(=O)Nc2ccc(OC)c(OC)c2)cc1` (centres undefined), the inhibition was -22%.
Under `C[C@H]1CN([C@@H](C)CO)C(=O)Cc2cc(NC(=O)Nc3ccc(C(F)(F)F)cc3)ccc2O[C@@H]1CN(C)S(=O)(=O)c1ccc(Cl)cc1` stands 105% (active).
As for `Cc1noc(C)c1NC(=O)Nc1ccc2c(c1)CC(=O)N([C@@H](C)CO)C[C@H](C)[C@@H](CN(C)CC1CCCCC1)O2`, the inhibition was 46.5%.
Under `Cc1ccc(S(=O)(=O)N(C)CC(=O)Nc2ccc(C#N)cc2)cc1` stands -13.1%; under `C[C@@H]1CN([C@H](C)CO)C(=O)c2cccc(NC(=O)c3nc4ccccc4s3)c2O[C@@H]1CN(C)Cc1ccc(Oc2ccccc2)cc1`, 54.9%.
With `C[C@@H]1CN([C@H](C)CO)C(=O)Cc2cc(NC(=O)Nc3ccc4c(c3)OCO4)ccc2O[C@H]1CN(C)Cc1ccc(C(=O)O)cc1` the figure was 20.5%; with `COc1ccc(CN(C)C[C@@H]2Oc3ccc(NC(=O)c4ccncc4)cc3CC(=O)N([C@H](C)CO)C[C@H]2C)cc1`, 13.5%.
Under `C[C@H](CO)N1C[C@H](C)[C@H](CN(C)Cc2ccc(C(F)(F)F)cc2)Oc2ccc(N(C)C)cc2CC1=O` stands 14.9%.

As a reminder, the inhibition is the relative decrease from the control value, in per cent.
